From PubChem BioAssay AID1458 (National Center for Advancing Translational Sciences (NCATS), 2008)
The whole screen tested about 210,000 compounds, of which about 5,900 (2.8%) were called active. Roughly 5% stayed inconclusive and do not appear here. Calls follow the shape of the dose curve; as a rule, active = well fitted activation curve with a large enough effect; inconclusive = small, poorly fitted or top-dose-only effect; inactive = no such curve, though single readings can be large or run the other way. Only a selection was taken, and actives are over-represented in it overall.

Assay: qHTS Assay for Enhancers of SMN2 Splice Variant Expression; also: nearly all actives have a fitted effect of over 55% in size; as to activity change, positive = activation: % of control where 0% means no effect
Conditions: HEK293 SMN2-luciferase splicing reporter, luminescence, 30-36 h; series mostly up to 46.1 µM; activity change, positive = activation: at the top concentration
How it was run: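 qHTS luciferase splicing reporter: luminescence rises when SMN2 exon 7 is included in transfected HEK293 cells. Compound exposure lasted 30-36 h at 37C, with 4.5 mM final sodium butyrate as control, followed by a ONE-Glo read.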
Potency is read from the fitted curve at half-maximal effect.

Activity change, positive = activation, inactive:
Cc1ccc2nc(/C(C#N)=C\c3ccc(OC(=O)c4cccs4)cc3)[nH]c2c1 1.65%
O=C(NC1CCCC1)c1ccc(Br)s1 -8.19%
O=C(c1ccc2c(c1)N(Cc1ccccc1F)C(=O)c1ccccc1S2(=O)=O)N1CCOCC1 8.82%
Cc1ccc(NC(=O)NC(=O)CSc2nnc(-c3ccc(OC(F)F)cc3)n2N)c(C)c1 -13.8%
O=C(c1ccccc1F)N1CCC(c2nc3c(nnn3Cc3cccc(F)c3)c(=O)[nH]2)CC1 3.36%
CCN(CC)C(=O)CSc1ncnc2c1cnn2-c1ccccc1 27.2%
O=C(NCCc1ccccc1)c1ccc2c(c1)N(Cc1ccccc1)C(=O)c1ccccc1S2(=O)=O 4.46%
COc1ccc(Cn2c(=O)n(-c3ccccc3C)c(=O)c3c4c(sc32)CN(C(C)=O)CC4)cc1 8.31%
COc1ccc(C2COC(=O)C2=N)c(NC(=O)c2ccccc2)c1 (stereo unspecified) 9.6%
O=C(OCc1nnc(-c2ccccc2)o1)c1ccc2c(c1)C(=O)N(CCc1ccccc1)C2=O 27.8%
COCCn1c(CCC(=O)Nc2cc(C)ccc2C)nc2cccnc21 7.93%
COc1ccccc1N=Cc1c(O)c2ccccc2oc1=O -19.6%
CCOC(=O)N1CCc2c(sc3c2c(=O)n(-c2ccc(CC)cc2)c(=O)n3C)C1 -4.84%
COc1ccc(Cl)cc1C(=O)NCc1cn(C)nc1C 1.02%
COc1ccc(-n2c(C)nc3c(cnn3-c3ccc(F)cc3)c2=O)cc1 -9.72%
Cc1nonc1C(=O)N/N=C/c1ccc(O)cc1 1.94% [at 1.84 µM]
CCCCN(C)CCNC(=O)C1CCCN(S(=O)(=O)c2cccc3nsnc23)C1 (stereo unspecified) -0.0075%
CC(=O)c1c(C)[nH]c(C(=O)NCc2ccc(C)cc2)c1C -0.462%
O=C(NCc1ccccc1)c1cc(-c2cccc(Cl)c2)on1 0.862%
O=C(NC1CC1)c1cccc(Br)c1 -9.53%
Cc1nc(SCC(=O)N2CCN(c3ccccc3)CC2)[nH]c(=O)c1C 7.64%
Cc1ccccc1CSCC(=O)NC(=O)NC(C)(C)C 10.4%
COc1ccc(Cl)cc1NC(=O)c1sc2nc3c(cc2c1N)CN(C)CC3 9.66%
Cc1ccc(C(=O)Cn2cccn2)cc1 -7.33%
CCOc1ccc(Nc2nc(Cl)nc(N3CCN(c4ccc(OC)cc4)CC3)n2)cc1 -50.9%
COc1ccc(Nc2ncc3c(n2)CCN(C(=O)OC(C)(C)C)C3)cc1 19.1%
CC(C)c1ccc(OCC(=O)N(Cc2ccc(N(C)C)cc2)C2CCS(=O)(=O)C2)cc1 (stereo unspecified) -13.2%
CC1CCCCN1Cc1c(O)ccc2c(=O)c(-c3cccc(Cl)c3)c(C(F)(F)F)oc12 (stereo unspecified) 0.89%
CCOC(=O)C1CCN(C(=O)CSc2c3c(nc4ccc(Cl)cc24)CCCC3)CC1 -23.6%
Cc1ccc(-c2cc(C(F)(F)F)c(C#N)c(SCC(=O)Nc3ccccc3)n2)cc1 3.98%
COCc1cc(C)nc(SCC(=O)Nc2cccc(C)c2)c1C#N -0.269%
Cc1cccc(NC(=O)Cn2c(=O)n(CCC(C)C)c(=O)c3cccnc32)c1 1.67%
COc1cc(CN(CC2CCCO2)C(=O)c2ccccc2F)cc(OC)c1OC (stereo unspecified) -5.28%
CCc1ccc(NC(=O)Cn2c(=O)n(CCC(=O)NCc3ccc4c(c3)OCO4)c(=O)c3ccccc32)cc1 0.862%
Cc1ccccc1-n1c(=O)c2ccccc2n(Cc2ccc(F)cc2)c1=O -3.73%
CCOc1ccc(NC(=O)c2c(NC(=O)Cc3ccccc3)sc3c2CCCCC3)cc1 0.873%
COCCNC(=O)C(c1ccc(C)o1)N(Cc1ccccc1)C(=O)Cn1nnc2ccccc21 (stereo unspecified) 17.9%
Cc1ccc(C(C(=O)NCc2ccco2)N(CC2CCCO2)C(=O)Cn2nnc3ccccc32)cc1 (stereo unspecified) -6.37%
O=C(Cn1c(=O)n(-c2ccc(F)cc2)c(=O)c2sc3ccccc3c21)NC1CCCC1 -12.8%
Cc1ccc(-n2ncc3c(=O)n(Cc4cccc(C(F)(F)F)c4)cnc32)cc1C 0.0711%
CC(C)c1ccc(Cn2c(COc3ccccc3)nc3ccccc32)cc1 -1.83%
O=C(Cn1c(COc2ccccc2)nc2ccccc21)Nc1cc(Cl)c(Cl)cc1Cl -1.19%
Cc1cc(C)c2oc(C(=O)Nc3ccc(S(=O)(=O)Nc4nccc(C)n4)cc3)cc(=O)c2c1 13.5%
O=C(CN1C(=O)COc2ccc(S(=O)(=O)N3CCCCCC3)cc21)N1CCN(c2cccc(C(F)(F)F)c2)CC1 -1.59%
O=C(Nc1nc2cc3c(cc2s1)OCCO3)c1cccc(S(=O)(=O)N2CCOCC2)c1 -46.1%
Cc1nc(N2CCCCC2)sc1C=O 25%
Cc1ccc(C(=O)Nc2ccc(OCc3cc(=O)n4c(C)csc4n3)cc2)cc1 -4.42%
CCNC(=O)Cn1nc(C)n2c(cc3c(OC)cccc32)c1=O -2.9%
COC(=O)c1ccccc1NC(=O)c1ccc2c(=O)n3c(nc2c1)CCCCC3 0.0369%
Cc1cc([N+](=O)[O-])ccc1NC(=O)C1CCCO1 (stereo unspecified) -8.2%
O=C(Nc1nc2ccc(S(=O)(=O)N3CCCC3)cc2s1)C1CCCO1 (stereo unspecified) 25.8%
O=C(Nc1cc(-c2nc3ccccc3o2)ccc1Cl)c1cc([N+](=O)[O-])ccc1N1CCOCC1 7.04%
CN1c2ccccc2-c2nc3ccccc3n2C1c1ccco1 (stereo unspecified) -14.7%
CN(c1nc2ccccc2n2c(-c3ccco3)nnc12)S(=O)(=O)c1ccccc1 -3.62%
COC(=O)CC1Oc2ccccc2-n2cc(-c3ccccc3)nc21 (stereo unspecified) -12.5%
COc1cccc(N2CCN(S(=O)(=O)c3cc(Br)cc4c3N(C(=O)C3CC3)CC4)CC2)c1 -2.18%
CCC1CCCCN1C(=O)Cn1c(=O)n(CCCCCC(=O)NCc2ccccc2)c(=O)c2sccc21 (stereo unspecified) -5.86%
Cc1ccc(C(=O)Nc2ccc(OCc3cc(=O)n4c5c(sc4n3)CCCC5)cc2)cc1 1.24%
CCCCCn1c(CCNC(=O)c2ccc(F)cc2)nc2ccccc21 -27.6%
Cn1c(CN2CCOCC2)nc2cc(NC(=O)c3ccc(Cl)cc3)ccc21 -66.9%
COc1ccc(C2Sc3ccccc3NC3=C2C(=O)c2ccccc23)c(OC)c1OC (stereo unspecified) 7.57%
Cc1cccc(N(CC(=O)N=Nc2c(O)[nH]c3ccccc23)S(C)(=O)=O)c1C 4.36%
COCC(=O)N=Nc1c(O)[nH]c2ccccc12 16.4%
COc1ccccc1CNC(=O)C(Cc1ccccc1)NS(=O)(=O)c1ccc2c(c1)oc(=O)n2C (stereo unspecified) 4.66%
C/C(=N\NS(=O)(=O)c1ccc(Br)cc1)c1cccs1 -8.27%
Cc1c(Cl)cnc(NC(=O)COC(=O)c2ccc(S(=O)(=O)NCc3ccco3)cc2)c1Cl 3.97%
O=C(NC1CCC(O)CC1)c1ccc(S(=O)(=O)NCc2ccco2)cc1 (stereo unspecified) 13%
C/C(=N\NC(=O)COc1c(C)cccc1C)c1cccs1 -0.888%
Cc1cccc(C(CC(=O)NCC2(c3ccccc3)CCCC2)c2ccccc2)c1O (stereo unspecified) -50.4%
CCOc1ccccc1CNCc1c(C(=O)O)c(C)n(Cc2ccc(C)cc2)c1C 2.44%
O=S(=O)(NCC(c1ccccc1)N1CCc2ccccc21)c1ccccc1 (stereo unspecified) -3.77%
COc1ccc(S(=O)(=O)Nc2cc3c(C(=O)OC(C)C)c(C)oc3c3ccccc23)cc1 4.13%
Cc1cc2oc(C(=O)N(Cc3ccc(Cl)cc3)Cc3ccco3)c(C)c2cc1Cl 8.31%
COc1ccccc1C(=O)Nc1c(C(=O)Nc2ccc(C)cc2)oc2ccccc12 5.31%
Cc1occc1C(=O)Nc1cccc(Cn2cccn2)c1 -12.3%
O=C(Cn1c(=O)n(Cc2cccs2)c(=O)c2cccnc21)Nc1ccc(F)cc1 0.241%
Nn1c(SCC(=O)Nc2nccs2)nncc1=O 22.1%
O=C(CCS(=O)(=O)c1ccccc1)Nc1nc2c(s1)CCCC2 -6.46%
COc1ccc(C(=O)Nc2nonc2-c2ccc(OC)c(OC)c2)cc1Cl -19%
Cc1ccc(-c2ccc(CCC(=O)O)n2-c2ccc(C(N)=O)cc2)cc1 1.29%

Potency, active:
CC(C)c1ccc(C(=O)NCCCc2ccccc2)cc1 14.1 µM
O=C(CSc1nnc(-c2ccc([N+](=O)[O-])cc2)o1)Nc1ccccn1 3.16 µM
CC(=O)Nc1cccc(-c2csc(Nc3cccc(C)n3)n2)c1 10 µM
Cc1cccc(CSc2ccc(-c3cccs3)nn2)c1 20 µM
COC(=O)c1cc(NC(=O)CC2C(=O)NCCN2C(=O)c2ccc(F)cc2)cc(C(=O)OC)c1 (stereo unspecified) 10 µM
Cc1cc(Cl)ccc1OCc1nc(-c2ccncc2)no1 12.6 µM
Cc1csc(SCC(=O)Nc2sccc2C#N)n1 12.6 µM
Cc1ccc(-n2cc3ccc([N+](=O)[O-])cc3n2)cc1 1.26 µM
COc1cccc(C(=O)Nc2cc3c(cc2Br)OCCCO3)c1 10 µM
Cc1ccc(NC(=O)c2sccc2C)cc1[N+](=O)[O-] 14.1 µM
C/C(=N\NC(=O)OC(C)(C)C)c1ccc[nH]1 12.6 µM
CCc1ccc2oc(-c3ccc(N)cc3)nc2c1 1 µM
c1c2c(cc3sc(N4CCCCC4)nc13)OCCO2 0.501 µM
Cn1c(-c2ccco2)nc2cc3ccccc3cc21 2.51 µM
COc1ccc(C(=O)Nc2onc3c2CCCC3)cc1 0.794 µM
Cc1ccc(NC(=S)Nc2ncccc2C)c(C)c1 12.6 µM
Cc1ccc(Nc2nnc(SCc3ccccc3)s2)cc1 14.1 µM
COc1ccc(-c2csc(NC(=O)COC(=O)c3ccc(Br)o3)n2)cc1 0.794 µM
COc1ccc(C(=O)Cc2cnn(-c3ccccc3)c2)c(O)c1 17.8 µM
CN(c1ccc(C(=O)NCCC2=CCCCC2)cc1)S(C)(=O)=O 11.2 µM
CC(=O)c1sc(N/N=C/c2ccc(C(C)C)cc2)nc1C 17.8 µM
